PubChem BioAssay AID1159580 (chemical genetic matrix, 2015)
Several values for one entry are separate records, joined by “and”; a condition that tells them apart may be missing. Equal values may be shown once. Out of some 5,500 compounds screened, about 2,000 (36%) were called active. About 18% were inconclusive and are not listed. Cut-off read from the data, not from the text of the source: active = normalized growth mostly below about 0.91 (no sharp cut-off); inconclusive = no clear call, values can overlap the other calls; inactive = mostly above about 0.92. The list shows a part of the results.

Experiment: chemical genetic growth profiling, strain panel (AID 1159580);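 note: tested at 20 µM; growth read once vehicle control cultures reached saturation at 30 °C; 1 = growth at the plate median or of vehicle wells; lower values mean less growth of the strain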
Settings: S. cerevisiae deletion strains, growth OD

Measured: normalized growth

CN(C)CCCN1c2ccccc2CCc2ccccc21
inactive: locus YAL013W, strain DEP1, stronger effect = lower value 1.01 and 0.974 | locus YAL021C, strain ccr4, stronger effect = lower value 0.965 | locus YAL026C, strain drs2, stronger effect = lower value 1 | locus YAL030W, strain snc1, stronger effect = lower value 1 | locus YAL040C, strain CLN3, stronger effect = lower value 1.05 | locus YBL061C, strain skt5, stronger effect = lower value 1 | locus YBR009C, strain hhf1, stronger effect = lower value 0.995 | locus YBR021W, strain FUR4, stronger effect = lower value 0.997 | locus YBR023C, strain chs3, stronger effect = lower value 1 | locus YBR171W, strain sec66, stronger effect = lower value 1.01 | locus YBR229C, strain ROT2, stronger effect = lower value 1 | locus YBR231C, strain swc5, stronger effect = lower value 1 | locus YBR279W, strain paf1, stronger effect = lower value 1 | locus YCL011C, strain gbp2, stronger effect = lower value 1.01 | locus YCL016C, strain dcc1, stronger effect = lower value 0.994 | locus YCL029C, strain bik1, stronger effect = lower value 1 | locus YCL061C, strain MRC1 (second series), stronger effect = lower value 1 | locus YCL061C, strain MRC1, stronger effect = lower value 0.997 | locus YCL069W, strain vba3, stronger effect = lower value 1 | locus YCR088W, strain abp1, stronger effect = lower value 1.01 | locus YDL005C, strain med2, stronger effect = lower value 1.01 | locus YDL035C, strain GPR1, stronger effect = lower value 1.03 | locus YDL040C, strain nat1, stronger effect = lower value 1 | locus YDL074C, strain BRE1, stronger effect = lower value 1.02 | locus YDL101C, strain DUN1, stronger effect = lower value 1.03 | locus YDL134C, strain PPH21, stronger effect = lower value 1.03 | locus YDL185W, strain tfp1, stronger effect = lower value 0.993 | locus YDL192W, strain arf1, stronger effect = lower value 0.992 | locus YDR001C, strain nth1, stronger effect = lower value 1.01 | locus YDR069C, strain doa4, stronger effect = lower value 0.994 | locus YDR101C, strain arx1, stronger effect = lower value 0.998 | locus YDR137W, strain rgp1, stronger effect = lower value 1.1 | locus YDR150W, strain NUM1, stronger effect = lower value 1.01 | locus YDR159W, strain sac3, stronger effect = lower value 1 | locus YDR162C, strain NBP2, stronger effect = lower value 1.01 | locus YDR195W, strain ref2 1.02 | locus YDR297W, strain sur2, stronger effect = lower value 0.996 | locus YDR318W, strain mcm21, stronger effect = lower value 0.994 | locus YDR334W, strain swr1, stronger effect = lower value 1.01 | locus YDR335W, strain msn5, stronger effect = lower value 1.01 | locus YDR363W, strain ESC2, stronger effect = lower value 0.964 | locus YDR388W, stronger effect = lower value 0.995 | locus YDR392W, strain spt3, stronger effect = lower value 1.01 | locus YDR502C, strain sam2, stronger effect = lower value 0.993 | locus YEL003W, strain gim4, stronger effect = lower value 1 | locus YEL037C, strain rad23, stronger effect = lower value 1 | locus YEL061C, strain CIN8 (second series), stronger effect = lower value 1.03 | locus YEL061C, strain CIN8, stronger effect = lower value 1.01 | locus YER002W, strain NOP16, stronger effect = lower value 1.01 | locus YER015W, strain faa2, stronger effect = lower value 0.993 | locus YER016W, strain bim1, stronger effect = lower value 1.01 | locus YER110C, stronger effect = lower value 0.988 | locus YER111C, strain swi4, stronger effect = lower value 0.99 | locus YER155C, strain BEM2 (second series), stronger effect = lower value 0.975 | locus YER155C, strain BEM2, stronger effect = lower value 1 | locus YER167W, strain BCK2, stronger effect = lower value 1.01 | locus YFR010W, strain ubp6, stronger effect = lower value 1.01 | locus YGL078C, strain dbp3, stronger effect = lower value 0.972 | locus YGL086W, strain mad1, stronger effect = lower value 1.01 | locus YGL167C, strain pmr1, stronger effect = lower value 1.01 | locus YGL173C, strain kem1, stronger effect = lower value 0.991 | locus YGL227W, strain vid30, stronger effect = lower value 1 | locus YGL240W, strain doc1, stronger effect = lower value 1 | locus YGL248W, strain PDE1, stronger effect = lower value 1.01 | locus YGL253W, strain hxk2, stronger effect = lower value 1.02 | locus YGR078C, strain PAC10, stronger effect = lower value 1 and 0.981 | locus YGR135W, strain pre9, stronger effect = lower value 0.958 | locus YGR229C, strain SMI1, stronger effect = lower value 1 and 0.978 | locus YGR252W, strain gcn5, stronger effect = lower value 0.942 | locus YHR013C, strain ard1, stronger effect = lower value 0.947 | locus YHR027C, strain rpn1, stronger effect = lower value 1.01 | locus YHR030C, strain SLT2, stronger effect = lower value 1 and 0.993 | locus YHR079C, strain IRE1 (second series), stronger effect = lower value 0.989 | locus YHR079C, strain IRE1, stronger effect = lower value 1.01 | locus YHR094C, strain hxt1, stronger effect = lower value 0.978 | locus YHR129C, strain ARP1, stronger effect = lower value 1.01 | locus YHR142W, strain chs7, stronger effect = lower value 1.02 | locus YHR200W, strain rpn10, stronger effect = lower value 1 | locus YIL066C, strain RNR3, stronger effect = lower value 1.01 | locus YIL073C, strain SPO22, stronger effect = lower value 1 | locus YIL125W, strain kgd1, stronger effect = lower value 0.995 | locus YIR030C, strain dcg1, stronger effect = lower value 0.984 | locus YJL092W, strain hpr5, stronger effect = lower value 1.01 | locus YJL095W, strain BCK1 (second series), stronger effect = lower value 0.996 | locus YJL095W, strain BCK1, stronger effect = lower value 0.997 and 0.998 | locus YJL115W, strain asf1, stronger effect = lower value 1.01 | locus YJL129C, strain trk1, stronger effect = lower value 0.995 | locus YJL134W, strain LCB3, stronger effect = lower value 1.01 | locus YJL154C, strain vps35, stronger effect = lower value 1.02 | locus YJL164C, strain tpk1, stronger effect = lower value 1 | locus YJL166W, strain qcr8, stronger effect = lower value 1.02 | locus YJL168C, strain set2, stronger effect = lower value 0.984 | locus YJL187C, strain SWE1 (second series), stronger effect = lower value 1.01 | locus YJR043C, strain POL32, stronger effect = lower value 1.03 | locus YJR066W, strain TOR1, stronger effect = lower value 0.923
